# C8 TRAIL sens – viability loss with TRAIL in NB7+C8 cells, primary screen, TRAIL sensitizer project, cell-based, ATPlite luminescence. 360,000 tested, 1% active. inhibition (viability loss, TRAIL sensitization), % at 10 µM. AID 624354, 2012;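 active = compounds causing at least 50% loss of cell viability in the single-dose screen, relative to plate controls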
# SENP8 block-1 – SENP8 protease inhibitors, primary screen, biochemical, luminescence. inhibition, % at 10 µM. 330,000 tested, 1.2% active. purified SENP8, Z-RLRGG-aminoluciferin cleavage; in the data active = inhibition above about 50%
# Target sequence (Q96LD8 whole entry, looked up): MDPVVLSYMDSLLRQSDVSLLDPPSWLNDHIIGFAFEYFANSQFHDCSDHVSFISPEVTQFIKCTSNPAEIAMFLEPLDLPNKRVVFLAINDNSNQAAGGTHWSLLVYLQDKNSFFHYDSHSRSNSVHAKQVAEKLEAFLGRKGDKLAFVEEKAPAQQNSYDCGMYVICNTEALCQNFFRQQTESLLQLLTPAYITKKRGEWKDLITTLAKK
# SENP8 block-2 – human SENP8 protease inhibitors, primary screen, biochemical, fluorescence, Nedd8 protein substrate, uHTS. Sentrin-specific protease 8 (Homo sapiens), Q96LD8. recombinant SENP8. inhibition, % at 20 µM. 360,000 tested, 0.64% active. AID 602440, 2012; in the data active = inhibition mostly above about 40%, no sharp cut-off; inactive = mostly below about 27%
# SENP6 block – SENP6 protease inhibitors, primary screen, biochemical, luminescence, uHTS | Sentrin-specific protease 6 (Homo sapiens), Q9GZR1 | Recombinant SENP6 catalytic domain, aminoluciferin luminescence | inhibition, % at 10 µM | 330,000 tested, 1.8% active | AID 2599, 2010;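 active = inhibition above about 50% at the single tested dose, limit read from the data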;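 also: plate controls were DMSO wells with enzyme for no effect and DMSO wells lacking enzyme for full effect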
# PPC-1+TRAIL kill – compounds killing PPC-1 cancer cells with TRAIL present, primary screen, TRAIL potentiator project, ATPLite luminescence, uHTS. PPC-1 cells + TRAIL, ATPLite viability luminescence. 220,000 tested, 0.41% active. cell killing (% activity), % at 4 µM or 5 µM;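 active = cell killing above 50% in the first pass at 4 µM, then a duplicate retest at 5 µM averaging 50% or more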;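 also: plate controls were cells with TRAIL plus DMSO for no effect and medium-only wells lacking cells for full effect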
# SENP7 block – SENP7 protease inhibitors, primary screen, biochemical, luminescence, uHTS. Sentrin-specific protease 7 (Homo sapiens), Q9BQF6. recombinant SENP7, Z-RLRGG-aminoluciferin luminescence, 40 min. inhibition, % at 5 µM. 330,000 tested, 1.5% active;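 active = inhibition above about 50% at the single test dose, limit read from the data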;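 also: plate controls were DMSO with enzyme for no effect and no enzyme buffer wells for full effect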
# SENP8 conf – SENP8 protease inhibitors, retest, confirmation, biochemical, luminescence, single concentration. shares compounds with SENP7 block. Recombinant SENP8, Z-RLRGG-aminoluciferin luminescence, 60 min. inhibition, % at 12.5 µM. 6,200 tested, 40% active. AID 488912, 2010;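 active = mean inhibition across replicates above about 50%, limit read from the data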
# SENP6 conf – SENP6 protease inhibitors, confirmation, biochemical, luminescence, single concentration. recombinant SENP6, Z-RLRGG-aminoluciferin luminescence. 6,200 tested, 58% active. inhibition, % at 12.5 µM. shares compounds with SENP7 block
# SENP7 conf – SENP7 protease inhibitors, retest, confirmation, biochemical, luminescence, single concentration. recombinant SENP7, Z-RLRGG-aminoluciferin luminescence, 40 min. 6,200 tested, 69% active. shares compounds with SENP7 block. inhibition, % at 12.5 µM
# Casp3 SENP sel – caspase-3 protease inhibitors, confirmation, selectivity assay for SENP inhibitor project, biochemical, single concentration. shares compounds with SENP7 block. purified caspase-3, Z-DEVD-aminoluciferin luminescence, 60 min. inhibition, % at 12.5 µM. 6,200 tested, 60% active;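 active = mean inhibition above about 50%, limit read from the data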;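 also: plate controls were enzyme with DMSO for no effect and wells without caspase-3 for full effect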
# Target sequence (P42574 28-227 limits assumed): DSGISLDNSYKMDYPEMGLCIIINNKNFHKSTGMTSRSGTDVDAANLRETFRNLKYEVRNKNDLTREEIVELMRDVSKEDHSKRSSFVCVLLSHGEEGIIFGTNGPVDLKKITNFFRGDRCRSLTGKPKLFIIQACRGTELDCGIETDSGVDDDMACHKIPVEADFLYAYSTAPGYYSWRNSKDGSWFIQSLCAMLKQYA
# SENP luc ctr – interferes with luciferase luminescence in SENP counter-screen; inhibition, % at 12.5 µM; AID 488919; Pre-incubated SENP8/Z-RLRGG-aminoluciferin, luciferase luminescence interference; shares compounds with SENP7 block; 6,200 tested, 39% active;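 active = mean inhibition above about 50% when retested at one dose, limit read from the data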;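 also: plate controls were DMSO wells with completed reaction for no effect and substrate without enzyme for full effect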
# An asterisk follows results filed as active; nt = no result shown. Compounds with a hit are over-represented: about 3% of the library has one in this group of screens.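 The calls were made as follows, unless noted: active = mean inhibition above about 50% in the one-dose retest (limit read from the data); inactive = the rest.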
SMILES,C8 TRAIL sens,SENP8 block-1,SENP8 block-2,SENP6 block,PPC-1+TRAIL kill,SENP7 block,SENP8 conf,SENP6 conf,SENP7 conf,Casp3 SENP sel,SENP luc ctr
Cn1cc(Cl)c(C(=O)OCC(=O)Nc2cccc(Cl)c2)n1,-2,-9,4,51*,nt,-12,-1,7,4,5,0
Cc1nc2ccc([N+](=O)[O-])cc2[nH]1,-8,1,-6,-13,-10,3,nt,nt,nt,nt,nt
O=C(NC(=O)c1ccccc1)Nc1ccc(Cl)cn1,23,0,-2,27,nt,72*,-2,4,15,36,1
CC1CCN(C(=O)c2ccc(-c3ccccc3Cl)o2)CC1,30,49,6,72*,nt,42,66*,66*,82*,51*,65*
CN(C)S(=O)(=O)c1cccc(NC(=O)CN2C(=O)NC(Cc3ccccc3)C2=O)c1 (stereo unspecified),-2,12,10,-7,nt,5,nt,nt,nt,nt,nt
Cc1cc(C)cc(NC(=O)Cn2c(SCc3cc(C)ccc3C)nc3ccncc32)c1,nt,nt,nt,nt,9,nt,nt,nt,nt,nt,nt
N#CC(=C1CCCC1)c1nc(-c2ccccc2O)cs1,38,63*,5,86*,29,90*,9,33,40,53*,55*
O=C(Nc1ccc(N2CCOCC2)cc1)c1cc2ccccc2o1,30,38,17,70*,39,48,12,45,82*,69*,17
CCOC(=O)c1cc2ccc3ccccc3c2s1,19,7,-230,58*,3,47,15,20,54*,23,24
O=C(Nc1ccc(N2CCCC2)cc1)c1cccc(F)c1,12,89*,20,94*,23,93*,87*,86*,96*,80*,75*
CN(CCCC(=O)O)c1ccc(N=Nc2ccc([N+](=O)[O-])cc2)cc1,37,81*,29,90*,nt,54*,84*,84*,30,76*,46
O=C1CN(C(=O)COC(=O)c2ccc([N+](=O)[O-])s2)c2ccccc2N1,4,65*,26,53*,nt,29,2,85*,44,4,0
CC(C)CC(=O)c1c(O)c(C=O)c(O)c2c1O[C@@]1(C)[C@@H](C2)C[C@H]2C[C@@H]1C2(C)C,20,-13,-29,-7,nt,-6,nt,nt,nt,nt,nt
COc1cccc(N=NC2C(=O)N(C(N)=S)N=C2C)c1 (stereo unspecified),0,79*,25,85*,nt,68*,71*,86*,98*,91*,42
COc1ccc(OC)c(S(=O)(=O)NCCCN2CCOCC2)c1,3,-9,8,0,nt,-1,nt,nt,nt,nt,nt
Cc1cc(C(O)c2ncc(-c3ccccc3F)[nH]2)ccc1F (stereo unspecified),6,nt,23,nt,nt,nt,nt,nt,nt,nt,nt
Cc1ccc(-c2cc(NC(=O)c3ccccc3)on2)cc1,9,52*,9,50*,nt,87*,34,43,92*,63*,2

# High-throughput results: PubChem BioAssay, Sanford-Burnham Center for Chemical Genomics
